Consider 14 compounds from PubChem BioAssay (NCATS).

Assay [1] is described as follows: qHTS Screen of the MIPE 4.0 Collection Against Ewings Sarcoma (RDES) (AID 1259252). Note: nearly all actives have a fitted effect of over 35% in size. Note: potency is the fitted concentration of half-maximal effect. The method, boiled down:
(§1)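 Cells plated in serum-containing RPMI (5% FBS) and treated with compound dilutions for 48 h. Readout luminescent viability; normalization relied on vehicle (no inhibition) and media-only columns (full inhibition).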

Assay [2] is described as follows: qHTS Screen of the MIPE 4.0 Collection Against Ewings Sarcoma (TC71) (AID 1259253). Note: nearly all actives have a fitted effect of over 40% in size. Note: potency is the fitted concentration of half-maximal effect. The method, boiled down:
as §1
On the technique in general: qHTS replaces the single test concentration by a dilution series.

Assay [3] in a line: qHTS Screen of the MIPE 4.0 Collection Against Ewings Sarcoma (EW8) (AID 1259255). Note: nearly all actives have a fitted effect of over 35% in size. Note: potency is the fitted concentration of half-maximal effect. The method, boiled down: as §1
Assay [4] is described as follows: qHTS Screen of the MIPE 4.0 Collection Against Ewings Sarcoma (TC32) (AID 1259256). Note: nearly all actives have a fitted effect of over 45% in size. Note: potency is the fitted concentration of half-maximal effect. The method, boiled down:
as §1

Assay [5] is described as follows: Identifying Small Molecule Inhibitors of Pancreatic Cancer Stem Cells (Panc1, Spheroid) (AID 1259359).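 Note: potency is the fitted concentration of half-maximal effect; compound exposure lasted 48 h before reading.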 The method, boiled down:
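Endpoint: ATP-based luminescence, 48 h drug exposure. Bortezomib at 9.2 uM final as full-kill control; DMSO vehicle as negative control; activity normalized between vehicle and cell-free wells.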

A short description of assay [6]: Identifying Small Molecule Inhibitors of Pancreatic Cancer Stem Cells (SN12C, Spheroid) (AID 1259360). Note: potency is the fitted concentration of half-maximal effect. The note with it: Potency: SN12C spheroid viability. The method, boiled down: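 Adherent (2D) versus sphere (3D) formats; spheres generated 14 d in SCM beforehand. Compound transferred by pin tool after 4 h, 48 h incubation, CellTiter-Glo endpoint.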
Assay [7] in a line: Identifying Small Molecule Inhibitors of Pancreatic Cancer Stem Cells (A278, Adherent) (AID 1259361).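 Note: viability read after 48 h compound exposure; nearly all actives have a fitted effect of over 35% in size.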 The method, boiled down:
(§2)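 Pre-formed 14-day tumor spheroids or adherent cells dosed and incubated 48 h, 37C, 5% CO2. Viability assessed by CellTiter-Glo.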

Assay [8] is described as follows: P-glycoprotein substrates identified in KB-8-5-11 adenocarcinoma cell line, qHTS therapeutic library screen (AID 1346987). Note: nearly all actives have a fitted effect of over 65% in size. Note: potency is the fitted concentration of half-maximal effect. The method in brief: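 Human cervical adenocarcinoma KB-8-5-11 cells, selected in colchicine to over-express P-gp and assayed without it, were exposed for 72 h to titrated compounds. An ATP-based luminescent viability signal gave AC50.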
A short description of assay [9]: NS1 protein of Zika virus - qHTS assay to identify small molecule inhibitors in human HEK 293 cells (AID 1347053). Note: nearly all actives have a fitted effect of over 55% in size. Note: potency is the fitted concentration of half-maximal effect. The method in brief: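 Readout was TR-FRET using paired anti-NS1 antibodies after 24 h infection of HEK 293 cells with ZIKV MR766 (MOI = 0.5). Compound preceded virus by 1 h; reduced signal reflects lower NS1 expression.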
Assay [10] in a line: P-glycoprotein substrates identified in KB-3-1 adenocarcinoma cell line, qHTS therapeutic library screen (AID 1346986).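 Note: potency is the fitted concentration of half-maximal effect; potency is for cytotoxicity meaning loss of cell viability; nearly all actives have a fitted effect of over 60% in size.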 The method, boiled down: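 Dose-response cytotoxicity, KB-3-1 vs P-gp-high KB-8-5-11, no colchicine in assay medium. Read: CellTiter-Glo at 72 h.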
The nature of assay [11]: Identifying Small Molecule Inhibitors of Pancreatic Cancer Stem Cells (Panc1, Adherent) (AID 1259362). Note: potency is the fitted concentration of half-maximal effect. Conditions: Potency: viability. The method, boiled down: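 Viability is scored by CellTiter-Glo luminescence 48 h after dosing, expressed as percent activity against vehicle and no-cell references. Spheroid formats rely on cells cultured 14 days in stem cell media beforehand.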

Assay [12] is described as follows: Identifying Small Molecule Inhibitors of Pancreatic Cancer Stem Cells (SN12C, Adherent) (AID 1259358).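 Note: cell survival measured after 48 h of compound exposure.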 The method in brief: as §2

“And” between values parts separate entries of the source, which are not always exact repeats. Identical values can stand only once. Inconclusive results are not listed. The source made the active and inactive calls. Calls come from the whole dose curve; as a rule, active = well fitted curve in the direction sought with a large enough effect; inconclusive = small, poorly fitted or top-dose-only effect, or another doubt; inactive = no such curve, though single readings can be large; an effect the other way counts as inactive or inconclusive.

As for `C=CCn1c(=O)c2cnc(Nc3ccc(N4CCN(C)CC4)cc3)nc2n1-c1cccc(C(C)(C)O)n1`, the Potency was 0.264 µM (active) in assay [1]; 0.332 µM (active) in [2]; 0.0833 µM (active) in [3]; 0.372 µM (active) in assay [4]; 0.418 µM (active) in assay [5]; 1.66 µM (active) in assay [6]. For the same compound, the Potency in assay [8] is 3.72 µM (active) and 5.8 µM (active); in [9], 0.418 µM (active). In addition, the IC50 (viability decrease) in assay [7] is 0.59 µM (active).

On to `Cc1cccc(C=NNc2cc(N3CCOCC3)nc(OCCc3ccccn3)n2)c1`, for which the Potency in assay [1] was 18.7 µM (active); in [2] it was 16.6 µM (active); in assay [3], 16.6 µM (active); in assay [4], 5.26 µM (active); in [5] it was 23.5 µM (active); in [9], 23.5 µM (active).

For the compound `COc1ccc(CC2SC(=O)NC2=O)cc1C(=O)NCc1ccc(C(F)(F)F)cc1` (stereo unspecified), the Potency entry in assay [1], in [2], in [3], in assay [4], in assay [6] and in assay [8] was “inactive” throughout. Further, the Potency result in assay [9] is “inactive”. In addition, the IC50 (viability decrease) entry in [7] is “inactive”.

Take `COC(=O)c1ccc2c(C(=Nc3ccc(N(C)C(=O)CN4CCN(C)CC4)cc3)c3ccccc3)c(O)[nH]c2c1`: the Potency in [1] was 0.148 µM (active); in assay [2], 0.743 µM (active); in assay [3] it was 3.32 µM (active); in assay [4], 1.48 µM (active); in assay [5], 13.2 µM (active); in assay [6], 18.7 µM (active). Also, the IC50 (viability decrease) in assay [7] is 4.69 µM (active). The Potency result in assay [9] is “inactive”.

As to `CC(C)c1ccccc1Cc1cc(C(=O)Nc2ccc(S(=O)(=O)c3ccccc3C(C)(C)C)cc2)c(O)c(O)c1O`, the Potency in assay [1] is 7.43 µM (active); in assay [2], 7.43 µM (active); in assay [3], 8.33 µM (active); in [4], 8.33 µM (active); in assay [8] it was 9.35 µM (active). For the same compound, the Potency entry in assay [6] is “inactive”.

For the compound `Cc1cn(-c2cc(NC(=O)c3ccc(C)c(Nc4nccc(-c5cccnc5)n4)c3)cc(C(F)(F)F)c2)cn1`, the Potency entry in assay [1], in assay [2], in [3], in [4] and in assay [6] was “inactive” each time.

As for `CN1CCN(c2cc(C(=O)Nc3ccc4c(c3)-c3c(c(C(N)=O)nn3-c3ccc(F)cc3)CC4)c(Cl)cn2)CC1`, the Potency in assay [1] was 2.64 µM (active); in assay [2], 4.18 µM (active); in assay [3], 20.9 µM (active); in assay [4], 13.2 µM (active); in [5], 23.5 µM (active); in [10], 29.1 µM (active). In addition, the Potency in assay [8] is 23.5 µM (active); in assay [9], 26.4 µM (active). For the same compound, in [7], the IC50 (viability decrease) is 23.5 µM (active).

With `c1cc(-c2cnn3cc(-c4ccc(OCCN5CCCCC5)cc4)cnc23)ccn1`, the Potency in [1] was 20.9 µM (active); in assay [2], 14.8 µM (active); in [3], 18.7 µM (active); in assay [4] it was 20.9 µM (active); in assay [10], 6.51 µM (active); in [8] it was 2.35 µM (active) and 10.3 µM (active). Further, the Potency entry in assay [6] was “inactive”. Moreover, in [7], the IC50 (viability decrease) was 26.4 µM (active).

On to `O=C(O)[C@H](Cc1c[nH]c2ccccc12)N1C(=O)c2ccccc2C1=O`, for which the Potency entry in assay [1], in [2], in [3], in [4], in [6] and in assay [11] was “inactive” in each case. Also, the Potency entry in [8] and in [9] was “inactive” throughout.

On to `CC(=O)Nc1sc2c(c1-c1nc3ccccc3s1)CNC2`, for which the Potency in assay [1] is 16.6 µM (active); in [2] it was 14.8 µM (active); in [3], 16.6 µM (active); in assay [4], 13.2 µM (active); in [8] it was 16.6 µM (active) and 13 µM (active). Also, the Potency result in assay [12] and in assay [9] was “inactive” throughout.

Turning to `CN(C)CC=CC(=O)Nc1cc2c(Nc3ccc(F)c(Cl)c3)ncnc2cc1O[C@H]1CCOC1`, the Potency is 18.7 µM (active) in assay [1]; 16.6 µM (active) in [2]; 20.9 µM (active) in assay [3]; 16.6 µM (active) in [4]; 11.8 µM (active) in assay [5]; 23.5 µM (active) in [6]. Further, the Potency in assay [11] was 1.48 µM (active). Further, the IC50 (viability decrease) in [7] was 23.5 µM (active). In assay [9], the Potency result is “inactive”.

Turning to `CC1(O)CC(c2nc(-c3ccc4ccc(-c5ccccc5)nc4c3)c3c(N)nccn23)C1` (stereo unspecified), the Potency in assay [1] was 20.9 µM (active); in [2] it was 5.9 µM (active); in assay [3] it was 13.2 µM (active); in assay [4] it was 0.0743 µM (active); in [5], 0.148 µM (active); in assay [10], 6.51 µM (active). The Potency in assay [8] is 14.8 µM (active) and 9.2 µM (active).

For `O=C(NCCCNc1nc(Nc2cccc(NC(=O)N3CCCC3)c2)ncc1I)c1cccs1`, the Potency was 13.2 µM (active) in assay [1]; 16.6 µM (active) in [2]; 1.87 µM (active) in assay [3]; 2.35 µM (active) in [4]; 11.6 µM (active) in [10]; 16.6 µM (active) in [8]. In assay [7], the IC50 (viability decrease) was 6.62 µM (active) and 14.8 µM (active).

Turning to `CCN1CCN(CC(=O)Nc2ccc(-c3cccc4c(=O)cc(N5CCOCC5)oc34)c3sc4ccccc4c23)CC1`, the Potency is 8.33 µM (active) in [1]; 6.62 µM (active) in assay [2]; 16.6 µM (active) in assay [3]; 1.32 µM (active) in assay [4]; 16.6 µM (active) in [5]; 14.8 µM (active) in assay [6]. Further, the Potency in [10] was 1.88 µM (active). Moreover, the IC50 (viability decrease) in [7] was 4.18 µM (active). Besides, in assay [9], the Potency entry was “inactive”.
